In all, about 16,000 compounds went through this assay and about 5,100 (32%) were called active. Another 25% or so got no clear call; they are omitted. Calls come from the whole dose curve; as a rule, active = well fitted curve in the direction sought with a large enough effect; inconclusive = small, poorly fitted or top-dose-only effect, or effect the other way; inactive = no such curve, though single readings can be large or run the other way. The list shows a part of the results.
What follows are compounds tested against Cytochrome P450 3A4 (Homo sapiens) (UniProt P08684) (assay: Cytochrome panel assay with activity outcomes). Settings: recombinant CYP, pro-luciferin dealkylation, luminescence, p450-cyp3a4; series mostly up to 57.1 µM.
Chain of Cytochrome P450 3A4 (Homo sapiens) (P08684 whole entry, looked up): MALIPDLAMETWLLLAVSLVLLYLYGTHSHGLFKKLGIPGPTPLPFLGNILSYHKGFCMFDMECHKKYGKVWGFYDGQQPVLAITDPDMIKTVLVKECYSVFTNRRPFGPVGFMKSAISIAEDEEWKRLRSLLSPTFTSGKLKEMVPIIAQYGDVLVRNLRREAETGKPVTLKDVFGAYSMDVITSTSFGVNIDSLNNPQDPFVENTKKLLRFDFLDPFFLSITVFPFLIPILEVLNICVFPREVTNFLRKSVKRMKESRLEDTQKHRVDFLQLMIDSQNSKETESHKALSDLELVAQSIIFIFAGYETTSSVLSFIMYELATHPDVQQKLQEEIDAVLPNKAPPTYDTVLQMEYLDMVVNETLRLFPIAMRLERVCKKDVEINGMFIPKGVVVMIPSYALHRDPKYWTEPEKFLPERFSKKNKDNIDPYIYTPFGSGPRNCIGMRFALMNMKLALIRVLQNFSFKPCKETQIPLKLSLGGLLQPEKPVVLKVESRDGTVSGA
% is set by controls: 0 for no effect and ±100 for the full control effect.

AC50, inactive:
Cc1cc(C(=O)C(=O)NC(C)C)c(C)n1-c1ccc([N+](=O)[O-])cc1, COc1ccccc1OCCOc1ccc(/C=C2/C(=N)N3OC(C)=CC3=NC2=O)cc1OC, Cc1ccc(C2C(C=Nc3c(C)n(C)n(-c4ccccc4)c3=O)=C(c3ccccc3)Oc3ccccc32)cc1 (stereo not given), COc1ccc(NC(=O)c2cc(C(C)C)on2)cc1OC, COc1ccc(-c2coc3cc4oc(=O)cc(C)c4cc23)cc1F, O=c1cnc2cncnc2n1Cc1ccccc1Cl, COc1ccc(-n2c(=O)c(-c3ccccc3)nc3cnc(N4CCOCC4)nc32)cc1, CC(=O)c1ccc(S(=O)(=O)NC(=O)NC2CCCCC2)cc1, CCOC(=O)c1[nH]c(C(=O)O)c(CCN(CC)CC)c1C, Cn1c(C(=O)N2COCC2(C)C)cc2c(=O)n3ccccc3nc21, COc1ccc(C2C(C(=O)c3ccco3)=C(O)C(=O)N2Cc2cccnc2)cc1OC (stereo not given), CN1CCN(C(=O)C(C(=O)c2ccc(F)cc2)n2ccccc2=O)CC1 (stereo not given), O=C(NC(=S)Nc1ccc(Oc2ccc(Cl)cc2)cc1)c1ccccc1, CSc1nc(Oc2ccc(=O)[nH]n2)nc(N(C)C)n1, Cc1ccccc1/C=N\NC(=O)c1csnn1, COc1ncc2nc(-c3cccs3)c(=O)n(-c3ccccc3)c2n1, CSc1nc(Oc2ccc(F)cc2)c2ccccc2n1, O=C1c2ccccc2NC(c2ccc(Cl)cc2Cl)N1O (stereo not given), COCC(=O)N1CCC2(CC1)CCN(C(=O)Nc1cccc(F)c1)CC2, C(=C1/CCCC2=C1Nc1ncnn1C2c1ccccc1)/c1ccccc1 (stereo not given), Fc1ccc(NC(=S)NCCc2ccccc2)c(F)c1F, N[C@H](CCC(=O)NCC(=O)O)C(=O)O, C1CCC(N=C(NC23CC4CC(CC(C4)C2)C3)N2CCOCC2)CC1, CCOc1ccc(NC(=O)C(=O)NCC2CCCN2CC)cc1 (stereo not given), CN(Cc1ccco1)c1cc(-c2ccoc2)ncn1, NC(N)=NC[C@@H]1COC2(CCCCC2)O1, CC(=O)[C@H]1CC[C@@H]2[C@H]3CC=C4C[C@@H](O)CC[C@]4(C)[C@H]3CC[C@]12C, O=C(NN1C(=O)c2ccccc2C1=O)C1CCCCC1

AC50, active:
CCc1cccc(NC(=O)CN(C)S(=O)(=O)c2cnc[nH]2)c1 2.51 µM, Cc1cccc(Cc2c(C)nc3nc(SCC(=O)NCc4ccco4)nn3c2C)c1 11.2 µM, Cn1c(SCC(=O)c2ccc3c(c2)Cc2ccccc2-3)nnc1-c1ccccc1 8.91 µM, C/C(CCC(=O)OC[C@@H]1O[C@H](C#Cc2ccccc2)C=C[C@@H]1Oc1ccc(C)cc1)=N/O[C@@H](C)CN1CCCc2nc(C)c(C)cc21 3.98 µM, O=C1CSC(c2ccccc2F)N1c1cc(Cl)ccc1O (stereo not given) 25.1 µM, CN(C)c1nc(-c2cccc(NS(C)(=O)=O)c2)nc2ccccc12 6.31 µM, O=C(O)CCc1nc(-c2ccccc2-n2cccc2)no1 2.51 µM, COc1cccc(-c2cc(=O)c3ccccc3o2)c1N 7.94 µM, O=C(N/C(=C/c1ccco1)C(=O)N1CCCCCC1)c1cccs1 14.1 µM, Cc1ccc(C(=O)COC(=O)c2ccccc2N2C(=O)C3C4CCC(C4)C3C2=O)cc1C (stereo not given) 12.6 µM, Oc1[nH]c2ccccc2c1/C=N/c1nccs1 15.8 µM, Cc1ccc(C(=O)COC(=O)c2ccc3c(c2)C(=O)N(c2cccc4ncccc24)C3=O)cc1C 1.26 µM, Cc1ccccc1C(C(=O)NCc1ccccc1)N(Cc1ccco1)C(=O)c1ccccn1 (stereo not given) 3.16 µM, CCC(C(=O)c1ccccc1)N(C(=O)c1ccccc1Cl)N1C(=O)C2C3C=CC(C3)C2C1=O (stereo not given) 0.891 µM, COc1cc2c(cc1NC(=O)c1cc(-c3cccnc3)nc3ccc(C)cc13)oc1ccccc12 3.98 µM, O=c1cnc2cnc(OCc3ccccc3)nc2n1Cc1ccc(F)cc1 5.01 µM, CCOC(=O)C1=C(COc2ccc(F)cc2Cl)NC(=O)NC1c1cc(C)ccc1C (stereo not given) 6.31 µM, CCOC(=O)c1ccc(N/C(=N\S(=O)(=O)c2ccccc2C)c2ccccc2)cc1 2 µM, Cc1ccc(S(=O)(=O)/N=C(/Nc2c(C)n(C)n(-c3ccccc3)c2=O)c2ccc(Cl)cc2)cc1 3.16 µM, COCCNc1ccnc(-c2cccc(NS(C)(=O)=O)c2)n1 25.1 µM, COc1ccc(O[C@H]2C=C[C@@H](c3ccccc3)O[C@H]2COC(=O)CC/C(C)=N\OC[C@@H](O)[C@H]2O[C@H]3OC(C)(C)O[C@H]3[C@@H]2O)cc1 3.98 µM, CCCN1C(=O)C(Cc2nc3ccccc3c(=O)n2C)c2ccccc21 (stereo not given) 7.94 µM, COc1ccc2[nH]cc(CCNc3ccnc(-c4ccc(C(=O)N(C)C)cc4)n3)c2c1 3.16 µM, NNC(=O)CCc1ccc2ccc3ccccc3c2c1 0.398 µM, Cc1[nH]c2ccccc2c1/C=C(\C#N)C(=O)NC(C)c1ccccc1 (stereo not given) 7.08 µM, C=CCN(CC=C)C(=S)NC(=O)c1ccc(OC)c(Br)c1 0.891 µM, O=C(Cc1ccccc1)N/N=C/c1ccccc1OCc1ccc(Cl)cc1 15.8 µM, COc1cccc(OCC(=O)NN=C2c3ccccc3-c3ccccc32)c1 6.31 µM, Cc1nn(C)cc1C(C(=O)NC1CCCCC1)N(C(=O)Cc1cccs1)c1ccc(C(C)C)cc1 (stereo not given) 2.51 µM, Cc1c(C#N)c(=O)oc2ccc3ccccc3c12 3.55 µM, CCCCNC(=O)C1C2C=CC3(CN(Cc4ccccc4Cl)C(=O)C13)O2 (stereo not given) 3.98 µM, O=c1ccn(-c2cccc(C(F)(F)F)c2)nc1-c1ccn(-c2ccccc2F)n1 10 µM, COc1ccccc1CNC(=O)CSc1nc2nc(C)cc(C)n2n1 14.1 µM, O=C1NCCN1Cc1ccccc1F 15.8 µM, COc1ccc2[nH]cc(CCNc3cc(-c4ccoc4)ncn3)c2c1 10 µM

activity, negative = inhibition, inactive:
COc1cc(C)ccc1OCCCOc1ccccc1Br 3.33% [at 2.29 µM], CC(Sc1nc(NCc2ccccc2)nc(N(C)C)n1)C(=O)Nc1ccccc1 (stereo not given) -9.99% [at 2.29 µM], N#C/C(=C\c1ccccc1)c1nc2ncccc2[nH]1 -24% [at 2.29 µM], CC(CO)(CO)N=Cc1cc(I)cc(I)c1O -15.2% [at 11.4 µM], C[C@@]12CC(=O)[C@@H]3[C@@H](CCC4=CC(=O)CC[C@]43C)[C@@H]1CC=C2CC(=O)O -10.5% [at 11.4 µM], CO[C@H]1COC(=O)CCC[C@@H](C)[C@H](OC)COC(=O)[C@@H](C)NC(=O)C/C=C\[C@@H]1C -24.2% [at 11.4 µM], CC(=O)C[C@H](O)[C@@H](NC(=O)OC(C)(C)C)C(C)C -26.2% [at 11.4 µM], CCC(C)(C)c1ccc(Oc2cccc(C(=O)O)c2)cc1 -2.44% [at 11.4 µM], CC[N+](CC)(CC(=O)Nc1c(C)cccc1C)Cc1ccccc1 -19.7% [at 25.6 µM], CCOC(=O)N/N=C1/C[C@@H](O)[C@@H](O)[C@@H]2[C@@H]3C(=O)N(c4cccc(Oc5ccccc5)c4)C(=O)[C@H]3CC[C@H]12 -29.2% [at 11.4 µM], CC(C)=CCC/C(C)=C/CO/N=C1/C[C@@H](O)[C@@H](O)[C@@H]2[C@@H]3C(=O)N(C4CCCCC4)C(=O)[C@H]3CC[C@@H]12 -27% [at 11.4 µM], CN1CCc2[nH]nc(-c3n[nH]c4c3CN(C)CC4)c2C1 -6.16% [at 11.4 µM], COc1ccc(CC(=S)N2CCOCC2)cc1OC -2.8% [at 2.29 µM], Cc1ccc(C)c(Nc2nc3nonc3nc2N2CCOCC2)c1 -12.1% [at 2.29 µM], CC(C)(C)n1ncc2c(=O)n(CC(=O)NCc3ccccc3Cl)cnc21 -27.1% [at 11.4 µM], CCCNC(=O)c1cc2c(C(F)(F)F)nn(C)c2s1 19.2% [at 2.29 µM], CCOC(=O)N1CCN(C(=O)c2ccc(Cl)c(S(=O)(=O)N3CCOCC3)c2)CC1 -3.04% [at 2.29 µM], Cc1ccc(S(=O)(=O)Oc2cc(S(=O)(=O)O)cc3cc(S(=O)(=O)O)cc(N)c23)cc1 0.193% [at 11.4 µM], O=C(O)CCC(=O)c1ccc2sc3ccccc3c2c1 -21.1% [at 11.4 µM], Cc1cc2c(nc1C)CCCN2CC(O)CN1CCCc2nc(C)c(C)cc21 -8.33% [at 11.4 µM], O=C(/C=C\c1ccccc1)c1ccccc1O -15.8% [at 11.4 µM], CC(=O)OC[C@@H]1O[C@@H](O/N=C2/C[C@@H](O)[C@@H](O)[C@@H]3[C@@H]4C(=O)N(C5CCCCC5)C(=O)[C@H]4CC[C@@H]23)[C@H](OC(C)=O)[C@H](OC(C)=O)[C@@H]1OC(C)=O -21.5% [at 11.4 µM], CC(C)NC(=O)N1CCN(c2ccncc2S(=O)(=O)N2CCOCC2)CC1 -21.8% [at 2.29 µM], N[C@@](CC(=O)O)(Cc1ccccc1)C(=O)O -4.69% [at 11.4 µM], O=C(N/N=C/c1ccc(O)cc1)c1csc2ccccc12 -23.9% [at 11.4 µM], Cc1cc(C)c(S(C)(=O)=O)c(Oc2ccc(F)cc2)n1 26.1% [at 2.29 µM], COc1cc(/C=C/C(=O)O)cc(S(=O)(=O)NCCCO)c1OC -24.1% [at 11.4 µM]

— PubChem BioAssay AID1851 (National Center for Advancing Translational Sciences (NCATS), 2009)
